Rows were chosen to be rich in hits. Some 4.7% of all compounds tested hit in one or more screens of this group.
UBC9 SUMO inh: blocks human SUMOylation mediated by UBC9; inhibition, % at 35 µM; AID 2006; actives 0.36% (n = 290,000); P63279; HTRF SUMOylation assay, SAE1/SAE2 + UBC9, in vitro; in the data active = inhibition above about 50%, passing the limit was not always enough; inconclusive = no clear call, values can overlap the other calls
Target sequence (P63279 whole entry, looked up): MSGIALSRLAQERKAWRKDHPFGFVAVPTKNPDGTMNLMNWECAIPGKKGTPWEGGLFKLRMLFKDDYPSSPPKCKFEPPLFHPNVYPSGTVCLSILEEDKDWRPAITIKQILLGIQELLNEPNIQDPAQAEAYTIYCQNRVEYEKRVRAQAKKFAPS
eIF4H inh: inhibitors of RNA binding by human eIF4H; Q15056; eIF4H fluorescence polarization binding assay; inhibition, % at 35 µM; actives 0.94% (n = 290,000);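 also: calls also rest on retests at 20 µM and on dose response follow-up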
ALR inh: human ALR oxidase inhibition via reduced H2O2 | P55789 | actives 3.8% (n = 290,000) | purified ALR, DTT oxidation, H2O2 HRP-luminol luminescence | inhibition, % (no concentration beside the values) | AID 485317;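 active = mean replicate inhibition above about 79%, with every replicate also reaching it, limit read from the data; inconclusive = only one of the two criteria met; inactive = mean below limit and not every replicate reaching it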
Target sequence (P55789 whole entry, looked up): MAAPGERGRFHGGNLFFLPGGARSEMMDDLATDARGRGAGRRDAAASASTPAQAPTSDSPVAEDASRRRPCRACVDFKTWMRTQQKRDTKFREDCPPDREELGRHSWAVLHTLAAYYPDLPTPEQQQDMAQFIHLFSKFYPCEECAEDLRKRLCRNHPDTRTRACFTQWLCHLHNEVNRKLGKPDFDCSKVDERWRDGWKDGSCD
Efflux pump inh: inhibitors of Candida antifungal efflux pumps expressed in yeast | AID 485275 | S. cerevisiae Candida pump triplex, Nile Red efflux | actives 0.44% (n = 330,000) | inhibition, % at 10 µM;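 active = plate passing quality check with inhibition over a set limit, or well fluorescence over plate mean plus 4 SD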;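 also: Nile Red retained in pooled yeast measured as flow cytometry median fluorescence; higher means more Nile Red kept so more efflux inhibition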
MLLE-PAM2 inh: blocks PAM2 peptide binding to the PABP1 MLLE domain; GST-MLLE / FITC-PAM2 fluorescence polarization; inhibition, % at 20 µM; actives 0.36% (n = 360,000); AID 588489; in the data active = inhibition above about 35%, passing the limit was not always enough
PABP FP inh: PABP-poly(A) binding inhibition | PABP-poly(A) RNA binding, fluorescence polarization | inhibition, % at 35 µM | actives 1% (n = 290,000);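 also: calls also rest on retests at 20 µM and on dose response follow-up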
A number is an active result. Unless noted, no rule for the calls is given here.

C[n+]1c2n(c3ccccc31)N=C(c1ccccc1)CS2 was read as UBC9 SUMO inh inactive, eIF4H inh inactive, ALR inh 89, Efflux pump inh inactive, MLLE-PAM2 inh inactive and PABP FP inh inactive.
CCOC(=O)/C(C#N)=C\C=C1C=CN(C)C=C1 was read as UBC9 SUMO inh inactive, eIF4H inh inconclusive, ALR inh 99.0, Efflux pump inh inactive, MLLE-PAM2 inh inactive and PABP FP inh inconclusive.
Screening O=c1[nH]c2cc3c(cc2cc1CN(CCc1ccccc1)Cc1nnnn1C1CCCC1)OCCO3 returned UBC9 SUMO inh inactive, eIF4H inh 97 and PABP FP inh 62.
`CC1CCCCC1NC(=O)CN1CCN(S(=O)(=O)c2ccc(Br)s2)CC1` (stereo not given) gave ALR inh inactive, Efflux pump inh inactive and MLLE-PAM2 inh inactive.
For CN(CC(=O)NCCc1ccccc1)S(=O)(=O)c1cccc2nsnc12 the results were UBC9 SUMO inh inactive, eIF4H inh inactive, ALR inh inactive, Efflux pump inh inactive, MLLE-PAM2 inh inactive and PABP FP inh inactive.
For CCCc1c(O)nc(SCCN(CC)CC)[nH]c1=O the results were UBC9 SUMO inh inactive, eIF4H inh inactive, ALR inh inactive, Efflux pump inh inactive, MLLE-PAM2 inh inactive and PABP FP inh inactive.
For COc1cc(/C=C/C(=O)OCC(=O)N2CCC(Cc3ccccc3)CC2)ccc1O the results were UBC9 SUMO inh inactive, eIF4H inh inactive, ALR inh inactive, Efflux pump inh inactive, MLLE-PAM2 inh inactive and PABP FP inh inactive.
COc1cc(/C=N/N=C2/SCC(=O)N2c2ccc(O)cc2)ccc1O was read as UBC9 SUMO inh inactive, eIF4H inh inactive, ALR inh inactive, Efflux pump inh inactive, MLLE-PAM2 inh inactive and PABP FP inh inactive.
Screening CC(=O)NC(C)(c1ccccc1)c1nc(-c2csc3ccccc23)cs1 (stereo not given) returned MLLE-PAM2 inh inactive.
For CCOC(=O)c1cnc2ccc(Cl)cc2c1NCCN(C)C the results were UBC9 SUMO inh inactive, eIF4H inh inconclusive, ALR inh inactive, Efflux pump inh inactive, MLLE-PAM2 inh 42 and PABP FP inh inactive.
For O=C(CN1C(=O)C2CCCCC2C1=O)Nc1ccccc1N1CCCC1 (stereo not given) the results were ALR inh 97.3, Efflux pump inh inactive and MLLE-PAM2 inh inactive.
Screening CN(C)S(=O)(=O)c1ccc(Cl)c(C(=O)Nc2cccc3ncccc23)c1 returned UBC9 SUMO inh inactive, eIF4H inh inactive, ALR inh inactive, Efflux pump inh inactive, MLLE-PAM2 inh inactive and PABP FP inh inactive.
`COc1cc(C2Nc3cc(C)c(C)cc3NC3=C2C(=O)CC(C)(C)C3)ccc1OC(C)=O` (stereo not given) gave UBC9 SUMO inh inactive, eIF4H inh inactive, ALR inh 80, Efflux pump inh inactive, MLLE-PAM2 inh inactive and PABP FP inh inactive.
Screening CCCCOP(=O)(c1ccc(N(C)C)cc1)C(O)c1ccc(N(C)C)cc1 (stereo not given) returned UBC9 SUMO inh inactive, eIF4H inh inactive, ALR inh 92, Efflux pump inh inactive, MLLE-PAM2 inh inactive and PABP FP inh inactive.
Screening COc1ccc(C(=O)NC2(C(F)(F)F)N=C3SCCN3C2=O)cc1 (stereo not given) returned UBC9 SUMO inh inactive, eIF4H inh inactive, ALR inh inactive, Efflux pump inh inactive, MLLE-PAM2 inh 40 and PABP FP inh inactive.
`CCC(C(=O)O)n1cnc2scc(-c3ccc(C)c(C)c3)c2c1=O` (stereo not given) gave UBC9 SUMO inh inactive, eIF4H inh inactive, ALR inh 93, Efflux pump inh inactive, MLLE-PAM2 inh inactive and PABP FP inh inactive.
`COc1cc(/C=C2\C(=O)ON=C2c2ccccc2)cc(Br)c1O` gave UBC9 SUMO inh inactive, eIF4H inh inconclusive, Efflux pump inh inactive, MLLE-PAM2 inh inactive and PABP FP inh inconclusive.
For COc1cc(C)c(NC(=S)Nc2cccc(Cl)c2C)cc1OC the results were UBC9 SUMO inh inactive, eIF4H inh inactive, ALR inh 91, Efflux pump inh inactive, MLLE-PAM2 inh inactive and PABP FP inh inactive.
For COc1ccc(N=c2oc3c(OC)cccc3cc2C(=O)NCc2ccco2)cc1OC the results were UBC9 SUMO inh inactive, eIF4H inh inactive, ALR inh inactive, Efflux pump inh inactive, MLLE-PAM2 inh inactive and PABP FP inh inactive.
`O=[N+]([O-])c1cccc(S(=O)(=O)[N-]c2nc3ccccc3nc2-n2cc[n+](Cc3ccccc3)c2)c1` gave UBC9 SUMO inh inactive, eIF4H inh inactive, ALR inh inactive, Efflux pump inh inactive, MLLE-PAM2 inh inactive and PABP FP inh inactive.
For O=C(C[C@@H]1C[C@@H]2c3cc(NC(=O)C4CCOCC4)ccc3O[C@@H]2[C@H](CO)O1)NCc1ccccn1 the results were MLLE-PAM2 inh inactive.
`O=C(N/N=C/c1ccc(O)cc1)c1ccc(NC(=O)c2ccccc2Br)cc1` gave UBC9 SUMO inh inactive, eIF4H inh inactive, ALR inh 79.4, Efflux pump inh inactive, MLLE-PAM2 inh inactive and PABP FP inh inactive.
For CC(C)[C@H](NC(=O)N1CC(=O)Nc2ccccc21)C(=O)Nc1nccs1 the results were UBC9 SUMO inh inactive, eIF4H inh inactive, ALR inh 91, Efflux pump inh inactive, MLLE-PAM2 inh inactive and PABP FP inh inactive.
For N#CC1=C(N)SC(N)=C(C#N)C1c1ccc([N+](=O)[O-])cc1 the results were UBC9 SUMO inh inactive, eIF4H inh inactive, ALR inh 98, Efflux pump inh inactive, MLLE-PAM2 inh inactive and PABP FP inh inactive.
Cc1ccc(C)c(NC(=O)c2cc(-c3cc(C)c(C)cc3O)n[nH]2)c1 was read as UBC9 SUMO inh inactive, eIF4H inh inactive, ALR inh inactive, Efflux pump inh inactive, MLLE-PAM2 inh inactive and PABP FP inh inactive.
Screening CN(C)c1ccc(NC(=O)COC(=O)CCC(=O)c2ccc(F)cc2)cc1 returned UBC9 SUMO inh inactive, eIF4H inh inactive, ALR inh 97, Efflux pump inh inactive, MLLE-PAM2 inh inactive and PABP FP inh inactive.
Screening CCN(CC)CCNC(=S)Nc1ccc2nc(N3CCN(C)CC3)cc(C)c2c1 returned UBC9 SUMO inh inactive, eIF4H inh inactive, ALR inh inactive, Efflux pump inh inactive, MLLE-PAM2 inh inactive and PABP FP inh inactive.
Cc1ccc(NN=C2c3ccccc3-c3ccccc32)cc1 was read as UBC9 SUMO inh inactive, eIF4H inh inactive, ALR inh 89.0, Efflux pump inh inactive, MLLE-PAM2 inh inactive and PABP FP inh inactive.
Screening CCOc1ccc(N2C(=O)c3ccc(C(=O)OCC(=O)N(CC)C4CCS(=O)(=O)C4)cc3C2=O)cc1 (stereo not given) returned UBC9 SUMO inh 53.6, eIF4H inh inactive, ALR inh inactive, Efflux pump inh inactive, MLLE-PAM2 inh inactive and PABP FP inh inactive.

From PubChem BioAssay
